Sampled rows, rich in hits. Any-hit rate of the full collection: about 8.3%.
FMDV antiviral: foot and mouth disease virus antiviral activity. FMDV antiviral cell-based qHTS. Potency, µM (series often up to 57.9 µM), without a hit: top-dose activity change, negative = inhibition, usual class: inhibitors. 1.2% of 410,000 active. AID 1159524; calls by dose curve; tested in HEK293T cells; further: read-out not given here; potency means the concentration at half of the fitted maximal effect; nearly all actives have a fitted effect of over 45% in size
LASV entry inh: blocks Lassa virus binding to or entry into cells; Lassa virus pseudotype entry inhibition, cell reporter; Potency, µM (series often up to 37.9 µM), inactives show top-dose activity change, negative = inhibition, most hits filed as inhibitors; 1.2% of 300,000 active; AID 540256; calls by dose curve; tested in HEK293 cells; further: potency means the concentration at half of the fitted maximal effect; nearly all actives have a fitted effect of over 50% in size
HCV inh: inhibitors of hepatitis C virus infection; Potency, µM (top dose mostly 41.8 µM), without a hit: at the highest dose activity change, negative = inhibition, usual class: inhibitors; Huh7.5.1 HCVcc-Cre infection, luciferase reporter, 44 h; 3.4% of 340,000 active; further: potency means the concentration at half of the fitted maximal effect
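Cells (1,000/well) were plated 4 h before compound, then infected with HCVcc-Cre virus (~0.5 moi). After 44 h further culture, infection was read as luciferase luminescence following a 15 min substrate incubation at room temperature.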
HCMV antiviral: human cytomegalovirus inhibition; activity change, negative = inhibition, % at 57.5 µM; AID 1259415; 4.5% of 410,000 active; HFF cells, HCMV-luciferase reporter, 72 h; hits give low values; in the data active means activity change below about -60%; inconclusive means no clear call, values can overlap the other calls; inactive means above about -39%
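Inhibition of viral replication was scored as loss of reporter luminescence in HFFs infected with HCMV-luciferase (MOI 1 PFU/cell) for 72 h; compounds tested at 2 doses, normalized to buffer and Salinomycin controls.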
FBPA Giardia inh: inhibitors of Giardia lamblia fructose-1,6-bisphosphate aldolase | 0.71% of 290,000 active | Potency, µM (top dose mostly 59.6 µM), without a hit: at the highest dose activity, negative = inhibition, most hits filed as inhibitors | A8B2U2 | purified Giardia FBPA; further: potency means the concentration at half of the fitted maximal effect; nearly all actives have a fitted effect of over 55% in size
Target sequence (A8B2U2 whole entry, looked up): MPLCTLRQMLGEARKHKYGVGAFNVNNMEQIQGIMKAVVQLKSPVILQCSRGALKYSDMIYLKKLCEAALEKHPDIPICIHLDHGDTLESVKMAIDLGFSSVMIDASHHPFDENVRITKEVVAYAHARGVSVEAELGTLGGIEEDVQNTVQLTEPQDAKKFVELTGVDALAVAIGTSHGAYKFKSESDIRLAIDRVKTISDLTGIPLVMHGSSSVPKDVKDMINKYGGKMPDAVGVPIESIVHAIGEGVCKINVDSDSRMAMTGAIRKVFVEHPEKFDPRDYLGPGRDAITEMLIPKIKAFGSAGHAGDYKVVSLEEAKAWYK
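40 nM FBPA preincubated 10 min at RT with compound (up to 57.5 uM final), then substrate plus GAPDH/TPI/NAD/arsenate coupling and diaphorase/resazurin added. Fluorescence read after 20 min at RT, 525/598 nm.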
Marburg entry inh: Marburg virus entry inhibition; 1.8% of 300,000 active; Potency, µM (doses to about 37.8 µM), inactives show top-dose activity change, negative = inhibition, actives largely listed as inhibitors; Marburg virus pseudotyped entry inhibition, cell reporter; calls by dose curve; tested in HEK293 cells; further: potency means the concentration at half of the fitted maximal effect
Numbers without * were called inactive; ? = inconclusive; . = no result shown; [ ] = another dose, or the depositor's remark. Unless noted, the call rests on the fitted dose curve; in most records, active means well fitted curve in the direction sought with a large enough effect; inconclusive means small, poorly fitted or top-dose-only effect, or another doubt; inactive means no such curve, though single readings can be large; an effect the other way counts as inactive or inconclusive. On the % scale 0 is the no-effect control and ±100 the full control effect.

SMILES	FMDV antiviral	LASV entry inh	HCV inh	HCMV antiviral	FBPA Giardia inh	Marburg entry inh
Fc1ccc(Nc2nc(NCc3ccco3)c3ccccc3n2)cc1	?	.	10µM*	-13.5	-11.9%	.
COC(=O)c1ccc(SCC(=O)NCc2ccccc2)c([N+](=O)[O-])c1	-3.1%	-23.4%[46.1 µM]	14.1µM*	42.1	18.4%	-3.6%[46.1 µM]
COc1cc(C(O)c2nc3ccccc3s2)cc(OC)c1OC (centres undefined)	?	.	7.08µM*	-35.6	0.5%	.
CCc1ccccc1NC(=O)COC(=O)c1c(C)nsc1NC	?	.	4.47µM*	?	.	.
CCOc1cccc(C(=O)Nc2cccc(-c3nnc(-c4ccccc4)o3)c2)c1	.	?	?	?	3.6%	?
COc1ccc(C(CNC(=O)c2cccc(S(=O)(=O)Nc3ccc(F)cc3)c2)N2CCCCC2)cc1 (centres undefined)	0.7%	.	5.01µM*	-5.3	.	.
CC(C)(C)c1csc(NC(=O)c2ccccc2O)n1	?	?	22.4µM*	-93.9*	?	11.2µM*
O=C1NC(=S)S/C1=C1\Sc2ccccc2N1CCCS(=O)(=O)O	-21.4%	7.9%	22.0%	24.7	?	1.5%
CCc1ccc(-n2c(SCC(=O)NC(C)CC)nc3n[nH]c(C)c3c2=N)cc1 (centres undefined)	-18.1%	-11.3%[46.1 µM]	.	?	.	.
COc1cc(C2C3=C(COC3=O)Oc3cc4c(cc32)OCO4)cc(OC)c1OC (centres undefined)	-20.7%	?	?	-84.2*	.	?
CCOC(=O)c1ccc(-c2ccc(/C=N/NC(=O)CN(c3ccccc3Br)S(C)(=O)=O)o2)cc1	-27.6%	13.9%	11.2µM*	10.5	0.0%	?
Cc1cc(C)c(NC(=O)Cn2c(=O)oc3cc(S(=O)(=O)N4CCCCCC4)ccc32)c(C)c1	-19.1%	-5.2%[46.1 µM]	.	-70.3*	.	-17.0%[46.1 µM]
CCCn1c(=N)n(CC(=O)OCC)c2ccccc21	-7.3%	1.9%	11.5%	-15.5	-2.7%	-0.9%
O=C(Cc1cccs1)Nc1nc(-c2ccc(F)cc2F)cs1	-29.2%	1.64µM*	11.2µM*	-0.1	-13.6%	?
COc1cc(C2c3cc4c(cc3CC3COC(=O)C32)OCO4)cc(OC)c1O (centres undefined)	-12.5%	?	?	-90.2*	.	?
COc1ccc(C2=CC(c3ccc(OC)c(OC)c3)NC(=S)N2)cc1 (centres undefined)	-16.9%	0.0%	-6.8%	-7.5	-4.3%	-13.2%[46.1 µM]
COc1cc(Br)c(C2CC(=O)Nc3cc(OC)c(OC)c(OC)c32)cc1OC (centres undefined)	97.8%	2.9%[46.1 µM]	.	16.9	.	-1.2%[46.1 µM]
O=C(CCCSc1nc(-c2ccco2)cc(C(F)(F)F)n1)Nc1ccc2c(c1)OCO2	-16.7%	-5.8%	3.98µM*	-25.8	?	-3.2%
O=C(Nc1ccccc1)c1ccc2c(c1)OCCO2	5.5%	?	-7.1%	21.2	-2.1%	?
C/C(=N\Nc1cc(N2CCCCC2)nc(C)n1)c1ccc(Br)cc1	?	.	11.2µM*	-66.6*	?	.
CN(Cc1cccs1)[C@@H]1CC[C@@]23CCCN2C(=O)CCC[C@H]3[C@H]1Cc1ccccc1	.	.	.	-21.5	.	.
CCC[C@H](NC(=O)[C@H](CC(C)C)N(C)C(=O)CNC(=O)[C@@H](NC(=O)[C@H](Cc1ccccc1)NC(=O)[C@H](CCCCN)NC(=O)[C@@H](N)CC(=O)O)C(C)C)C(N)=O	.	.	.	.	1.9%	.
Nc1cc(-c2ccncc2)c[nH]c1=O	0.0%	5.4%	-0.1%	104.7	1.77µM*	22.0%
COCC1C2CC[C@H]3C(OCc4ccc(OC)cc4)OC[C@]4(C)[C@H]3C2=C(CN4C(=O)OC(C)(C)C)[C@H](C)C1COC (some centres undefined)	.	.	.	.	-10.8%	.
Cc1ccc(C(C)NC(=O)C2CCCC2)c(C)c1 (centres undefined)	-16.5%	.	-3.2%	-4.7	-0.2%	.
NC(=O)c1ccc[n+](CC(=O)c2ccc(NC(=O)c3ccccc3)cc2)c1	14.1%	?	23.0%	0.1	12.6%	?
COc1ccc(CCNC(=O)CCCCCNc2nc(=S)[nH]c3ccccc23)cc1OC	0.0%	?	11.2µM*	9.5	-4.1%	?
COc1ccc(-n2cc(C(=O)NCCc3cc(OC)ccc3OC)c3ccccc3c2=O)cc1	1.6%	-5.7%[46.1 µM]	.	-21.0	.	.
COc1ccc(C2C3C(=O)N(Cc4ccccc4)C(=O)C3ON2c2ccccc2)c(OC)c1OC (centres undefined)	-1.3%	5.62µM*	?	5.0	-4.3%	?

Compound activity: PubChem, National Center for Advancing Translational Sciences (NCATS)
